# The whole screen tested about 310,000 compounds, of which about 14,000 (4.5%) showed an effect of 50% or more. The effect is printed as a negative number. The full list was thinned out, with strong results kept by preference.
# Biological target: human ether-à-go-go-related gene (hERG) potassium channel (human, UniProt Q12809)
# Experiment: primary screen, population patch clamp on CHO cells stably expressing hERG; higher = less effect of the substance
# 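Note: peak tail current of the secondary pulse compared with the same well before compound.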
# Chain of human ether-à-go-go-related gene (hERG) potassium channel (Q12809 whole entry, looked up): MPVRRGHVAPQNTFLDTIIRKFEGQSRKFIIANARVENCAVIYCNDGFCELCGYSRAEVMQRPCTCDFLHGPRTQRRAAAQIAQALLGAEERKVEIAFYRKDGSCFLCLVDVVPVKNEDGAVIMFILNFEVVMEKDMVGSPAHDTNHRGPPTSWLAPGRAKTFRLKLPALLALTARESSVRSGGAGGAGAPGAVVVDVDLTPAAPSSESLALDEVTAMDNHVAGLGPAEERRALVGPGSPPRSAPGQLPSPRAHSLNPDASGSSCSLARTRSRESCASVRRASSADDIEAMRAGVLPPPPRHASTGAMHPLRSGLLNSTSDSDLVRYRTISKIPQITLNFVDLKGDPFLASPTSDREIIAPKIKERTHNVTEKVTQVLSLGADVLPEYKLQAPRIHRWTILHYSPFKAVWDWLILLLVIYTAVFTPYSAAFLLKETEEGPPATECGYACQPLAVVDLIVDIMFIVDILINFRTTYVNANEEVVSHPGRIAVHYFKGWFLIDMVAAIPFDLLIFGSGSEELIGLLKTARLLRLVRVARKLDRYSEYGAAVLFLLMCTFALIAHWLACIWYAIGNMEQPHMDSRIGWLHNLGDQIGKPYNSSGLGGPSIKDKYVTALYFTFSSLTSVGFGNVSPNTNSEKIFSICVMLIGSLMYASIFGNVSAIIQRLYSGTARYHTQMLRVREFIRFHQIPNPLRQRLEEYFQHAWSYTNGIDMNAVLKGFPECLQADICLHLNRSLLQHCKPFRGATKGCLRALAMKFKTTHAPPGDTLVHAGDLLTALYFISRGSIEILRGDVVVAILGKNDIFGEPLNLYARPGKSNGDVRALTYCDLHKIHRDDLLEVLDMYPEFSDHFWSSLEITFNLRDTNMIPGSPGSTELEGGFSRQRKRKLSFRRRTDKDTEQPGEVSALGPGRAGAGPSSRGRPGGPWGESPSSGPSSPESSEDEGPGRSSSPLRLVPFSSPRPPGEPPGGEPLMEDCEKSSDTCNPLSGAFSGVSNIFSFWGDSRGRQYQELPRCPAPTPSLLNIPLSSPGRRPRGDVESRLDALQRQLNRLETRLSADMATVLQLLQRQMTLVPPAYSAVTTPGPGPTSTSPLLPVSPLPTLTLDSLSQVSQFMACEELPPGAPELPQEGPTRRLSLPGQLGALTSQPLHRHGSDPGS
row,SMILES,"hERG current change (%, negative = inhibition) at 10uM [%]"
1,COc1ccc(OCC(O)CN(CC(O)COc2ccc(OC)cc2)c2cccc(O)c2)cc1 (stereo not drawn),2.41
2,CCOc1ccccc1N1CC(C(=O)N(Cc2nnc(-c3ccccc3Cl)o2)C2CC2)CC1=O (stereo not drawn),-16.8
3,CN(C)CC(c1ccccc1)c1ccccc1.Cl,5.32
4,CCOC(=O)C1CCC2(CC1)C(C#N)=C(N)Oc1n[nH]c(C)c12 (stereo not drawn),-14.2
5,O=C(c1cc2ncccn2n1)N1CCc2c([nH]c3ccccc23)C1c1ccccc1F (stereo not drawn),-5.11
6,COc1ccc(Cc2nnc(NC(=O)Nc3ccc(C)cc3)s2)cc1OC,10.2
7,CC(=O)c1ccc(N2CCN(C(=O)CCS(=O)(=O)c3ccc4c(c3)CCN4C(C)=O)CC2)cc1,3.77
8,COc1ccc(S(N)(=O)=O)cc1C(=O)NCC(C)(C)N1CCOCC1,8.36
9,C=CCn1c(=N)c(C(=O)NCCCOC)cc2c(=O)n3ccccc3nc21,-60.1
10,O=C(NNS(=O)(=O)c1ccccc1[N+](=O)[O-])c1cc2ccccc2cc1O,-10.9
11,COc1ccc(/C=C/C(=O)OC(C)CN2CCCCC2)cc1.Cl (stereo not drawn),-26.2
12,Cc1ccc(NC(=O)[C@H](NC(=O)[C@@H]2Cc3ccccc3CN2)c2ccccc2)cc1,-64.1
13,O=C(NCc1ccc2c(c1)OCO2)C1CCN(S(=O)(=O)c2ccc(Br)s2)CC1,-24
14,CC(=O)c1cccc(N(C(=O)CNC(=O)c2ccco2)C(C(=O)NC2CCCC2)c2ccc(C)o2)c1 (stereo not drawn),6.93
15,O=C(Nc1ccc(-c2nnn(CC(=O)N3CCN(C(=O)c4ccco4)CC3)n2)cc1)c1ccccc1F,-53.2
16,Cc1ccc(NC(=O)COC(=O)C2CC3C=CC2C3)cc1S(=O)(=O)N1CCCCC1 (stereo not drawn),-7.32
17,COc1ccc(C2=NOC(Cn3nc(C(=O)NCc4cccs4)cc3-c3ccccc3)C2)cc1 (stereo not drawn),-51.3
18,COc1ccc(Cl)cc1N(CC(=O)N1CCN(Cc2ccccc2)CC1)S(C)(=O)=O,-7.28
19,COC(=O)/C(C#N)=C/c1c(Oc2cccc(C)c2C)nc2ccccn2c1=O,-12.6
20,COc1cccc(CC(=O)OC(C)C(=O)Nc2ccc(Cl)cn2)c1 (stereo not drawn),-23.9
21,O=C(Nc1cccc(S(=O)(=O)N2CCOCC2)c1)c1ccc(N2CCCC2=O)cc1,8.25
22,O=C(NCCc1c[nH]c2ccccc12)C(=O)NCC(c1ccco1)N1CCN(c2ccc(F)cc2)CC1 (stereo not drawn),7.65
23,O=C(c1ccc(C(F)(F)F)cc1)C1CCCN(C(=O)CN2CCCC2=O)C1 (stereo not drawn),0.525
24,Cc1ccc(S(=O)(=O)NC(=O)Nc2ccc(C)cn2)cc1,14.6
25,Clc1ccc(Cn2ncc3c(N4CCOCC4)ncnc32)cc1,-16.2

row,SMILES,"hERG current change (%, negative = inhibition) at 10uM [%]"
1,CCOc1ccccc1CN1CCN(CCCc2ccccc2)CC1CCO (stereo not drawn),-64.9
2,CCn1cc(C(=O)N2CCN(C(=O)c3ccco3)CC2)c2cc(OC)c(OC)cc2c1=O,7.72
3,COc1cccc(NC(=O)c2cccc(OC)c2OC)c1,-0.56
4,COc1ccc(C(=O)CN2CCN(c3ccc(F)cc3)CC2)cc1,-38.3
5,N#Cc1ccc(N2CCN(C(=O)c3cccc(F)c3)CC2)c(F)c1,-66.8
6,Cc1nn(C)c(C(=O)Nc2ccc(S(=O)(=O)NC34CC5CC(CC(C5)C3)C4)cc2)c1Br,9.77
7,CC(=O)Nc1ccc(NC(=O)CSc2nccn2Cc2ccc(Cl)cc2)cc1,-9.56
8,Cc1ccc(C2CC(c3cccc(NS(C)(=O)=O)c3)=NN2S(C)(=O)=O)cc1 (stereo not drawn),-69.3
9,OCCn1ccc(-c2ccccc2OCc2ccc(F)cc2)n1,4.9
10,O=C(O)c1nn(-c2cccc(C(F)(F)F)c2)ccc1=O,21.5
11,Nc1c(-c2cccc(Cl)c2)cnn1-c1ccccc1,-60.3
12,Cc1ccc(C(OC(=O)c2ccco2)C(=O)NC(C)(C)C)cc1 (stereo not drawn),10.8
13,CCc1ccc2[nH]c(=O)c(CN(CCCN3CCOCC3)C(=O)Nc3cccc(Cl)c3)cc2c1,-54.1
14,COc1ccc(CCN2CC(C(=O)N(C)CCOc3ccccc3)CCC2=O)cc1 (stereo not drawn),-57.2
15,Cc1cc(S(=O)(=O)N2CCCC(C(=O)Nc3ccc(C(=O)O)cc3)C2)ccc1Cl (stereo not drawn),10.2
16,CCOC(=O)CN1C(=N)N(c2nc(NC(C)C)nc(OC)n2)CC1=O,-13.1
17,CCc1ccccc1NC(=O)N1CCCC(CCC(=O)N(C)CCc2ccccn2)C1 (stereo not drawn),13.1
18,CCN(C(=O)COc1ccccc1)C1CCCCC1,7.42
19,COc1cc(OC)c(C(=O)Nc2cc(Cl)ccc2-n2cncn2)cc1OC,-55
20,Cn1c(CN2CCCC2)nc2cc(NC(=O)c3ccco3)ccc21,7.42
21,C/C(=C\c1cc(C(=O)O)c(C)o1)CO,12.9
22,Cc1ccc(Nc2ccc(C(N)=O)cc2[N+](=O)[O-])cc1C,8.9
23,COc1cc(C(=O)NCc2nnc(SCC(=O)NCc3ccccc3)o2)cc(OC)c1OC,17.6
24,COc1cc([N+](=O)[O-])ccc1NC(=O)CN1CCOCC1,9.44
25,Cc1ccc(OCCn2cnc3cc([N+](=O)[O-])ccc3c2=O)cc1,-8.19

row,SMILES,"hERG current change (%, negative = inhibition) at 10uM [%]"
1,COc1ccc(C2CC(=O)C(C=NCCN3CCN(C(=S)Nc4ccccc4)CC3)=C(O)C2)cc1OC (stereo not drawn),-20.1
2,COc1ccc(C(=O)N2CCN(c3nc4cc(C)ccc4cc3C#N)CC2)c(OC)c1,-22.8
3,CCC(=O)N(CCc1ccccc1C)Cc1cc2ccc(C)cc2[nH]c1=O,9.02
4,COCCNC(=S)N/N=C/c1c2ccccc2cc2ccccc12,15.5
5,CCC(C)NC(=O)C(=O)NCc1ccccn1 (stereo not drawn),14.6
6,CCOc1ccc(/C=N/NC(=O)c2ccc(F)cc2)cc1CN1CC2CC(C1)c1cccc(=O)n1C2 (stereo not drawn),-53.3
7,Cn1c(=O)c2c(nc(N3CCCCC3)n2C)n(C)c1=O,-21.5
8,O=C(Nc1ccccc1N1CCN(C(=O)c2ccccc2)CC1)c1ccccc1Cl,-78.8
9,CC1CCN(c2ccc3nnc(CCC(=O)Nc4cc(F)ccc4F)n3n2)CC1,-37.5
10,CCCCOc1ccc(C(=S)N2CCC(C(N)=O)CC2)cc1,6.67
11,COC(=O)c1ccc(/C=N/NS(=O)(=O)c2cc(C)ccc2C)cc1,-0.827
12,O=C(CSc1nc2ncc(Br)cc2[nH]1)c1cccc([N+](=O)[O-])c1,-45.7
13,CCN(CC)CCN(C(=O)c1ccc(C(C)=O)cc1)c1nc2ccc(Cl)cc2s1.Cl,-30.2
14,Cc1ccccc1Cn1c(=O)n(Cc2ccco2)c(=O)c2ccccc21,2.24
15,Cc1cc(C(=O)COC(=O)CC2Sc3ccccc3NC2=O)c(C)n1-c1ccccc1 (stereo not drawn),28
16,Cc1cccc(CSc2ccc3nnc(-c4cccs4)n3n2)c1,17.9
17,Cc1ccc(C)c(C(=O)CN2C(=O)NC3(CCC(C)CC3)C2=O)c1 (stereo not drawn),-18.3
18,Cc1ccc2cc(C(c3nnnn3C3CCCC3)N(Cc3ccccc3)Cc3ccco3)c(=O)[nH]c2c1 (stereo not drawn),10.7
19,COc1ccc(C2/C=C\CN(CC3CC3)CC(=O)N2Cc2ccc(F)cc2)cc1 (stereo not drawn),-21
20,Cc1ccc(Nc2c(-c3ccccn3)nc3cc(C)ccn23)cc1,-48.1
21,COc1ccc(NCc2nnc(SCC(=O)Nc3ccc(OC)cc3OC)o2)cc1,-9.35
22,Cl.OC(COc1c(F)cc(Br)cc1F)CN1CCOCC1 (stereo not drawn),2.28
23,CCOc1ccc(S(=O)(=O)NCCC(=O)NCC2(N3CCCCC3)CCCCC2)cc1,-33.2
24,COCCCC1CCN(Cc2nc(Cc3ccccc3Cl)no2)CC1,5.07
25,Cc1ccc2nc(-c3cccc(NC(=O)c4ccco4)c3)[nH]c2c1,-30.7

# Source: paper PMC4336329 (PLoS ONE, 2015)
